Assay results from ChEMBL document CHEMBL4513141, “CO-ADD screening of NIH (USA) - Clinical Collection” (2021).
Measured potencies and affinities stand elsewhere.

Legend:
Klebsiella pneumoniae = settings: Concentration 20 uM; ASSAY_TEST Inhibition of Bacterial Growth; detection method Absorption (OD600); MEDIA CAMHB; plate type 384well; NBS; CORNING #3640; time 18 hr
Candida albicans = settings: 20 µM
Cryptococcus neoformans = settings: Concentration 20 uM; ASSAY_TEST Inhibition of Fungal Growth; detection method Resazurin; Absorption (OD600-OD570); plate type 384well; NBS; CORNING #3640

For `O=C1N=C([O-])NC1(c1ccccc1)c1ccccc1.[Na+]` [PHENYTOIN SODIUM], which Inhibition (Klebsiella pneumoniae) is on record?
The Inhibition was 7.94%.

And the Inhibition (Candida albicans)?
The Inhibition was 2.49%.

And the Inhibition (Cryptococcus neoformans)?
The Inhibition was 1.23%.

`O=c1cnn([C@@H]2O[C@H](CO)[C@@H](O)[C@H]2O)c(=O)[nH]1` [6-AZAURIDINE] was tested. Which Inhibition (Klebsiella pneumoniae) did it give?
Its Inhibition is 4.69%.

What about the Inhibition (Candida albicans) of the same molecule?
The Inhibition was 7.12%.

What about the Inhibition (Cryptococcus neoformans) of the same molecule?
Its Inhibition is 7.24%.

Which results are given for `CN(C)CCOC(c1ccccc1)c1ccccc1.Cl` [DIPHENHYDRAMINE HYDROCHLORIDE]?
Inhibition (Klebsiella pneumoniae): 1.03%; Inhibition (Candida albicans): 4.49%; Inhibition (Cryptococcus neoformans): 4.12%

What does the source list for `Cc1c(C(=O)NN2CCCCC2)nn(-c2ccc(Cl)cc2Cl)c1-c1ccc(I)cc1`?
Inhibition (Klebsiella pneumoniae): -0.74%; Inhibition (Candida albicans): 7.4%; Inhibition (Cryptococcus neoformans): -5.99%

What does the source list for `CC(=O)S[C@@H]1CC2=CC(=O)CC[C@]2(C)[C@H]2CC[C@@]3(C)[C@@H](CC[C@@]34CCC(=O)O4)[C@H]12` [SPIRONOLACTONE]?
Inhibition (Klebsiella pneumoniae): 18.33%; Inhibition (Candida albicans): 1.56%; Inhibition (Cryptococcus neoformans): -2.8%

`CC1(C)S[C@@H]2[C@H](NC(=O)[C@H](N)c3ccc(O)cc3)C(=O)N2[C@H]1C(=O)O` [AMOXICILLIN] was tested. Which Inhibition (Klebsiella pneumoniae) did it give?
Its Inhibition is 10.29%.

What about the Inhibition (Candida albicans) of the same molecule?
The Inhibition was 9.25%.

And the Inhibition (Cryptococcus neoformans)?
The Inhibition was -2.09%.

What does the source list for `COc1ccc(OC)c(C(O)CNC(=O)CN)c1.Cl` (stereo not given) [MIDODRINE HYDROCHLORIDE]?
Inhibition (Klebsiella pneumoniae): 8.37%; Inhibition (Candida albicans): 2.18%; Inhibition (Cryptococcus neoformans): -10.49%

Which results are given for `C[n+]1ccccc1/C=N/O.[Cl-]` [PRALIDOXIME CHLORIDE]?
Inhibition (Klebsiella pneumoniae): 15.84%; Inhibition (Candida albicans): 0.76%; Inhibition (Cryptococcus neoformans): -2.73%

Which results are given for `NC(N)=Nc1nc(CSCC/C(N)=N/S(N)(=O)=O)cs1` [FAMOTIDINE]?
Inhibition (Klebsiella pneumoniae): 2.4%; Inhibition (Candida albicans): 3.01%; Inhibition (Cryptococcus neoformans): -2.8%

For `CN(C)CCOC(c1ccc(Cl)cc1)c1ccccn1.O=C(O)/C=C\C(=O)O` (stereo not given) [CARBINOXAMINE MALEATE], which Inhibition (Klebsiella pneumoniae) is on record?
Its Inhibition is 12.89%.

And the Inhibition (Candida albicans)?
The Inhibition was 0.99%.

What about the Inhibition (Cryptococcus neoformans) of the same molecule?
Its Inhibition is 0.28%.

How did the Inhibition (Klebsiella pneumoniae) turn out when `CC(C)(C)NC[C@H](O)COc1nsnc1N1CCOCC1.O=C(O)/C=C\C(=O)O` [TIMOLOL MALEATE] was run?
Its Inhibition is 6.73%.

What about the Inhibition (Candida albicans) of the same molecule?
Its Inhibition is -1.73%.

And the Inhibition (Cryptococcus neoformans)?
The Inhibition was -3.81%.

With `CC(C(=O)O)c1cccc(C(=O)c2ccccc2)c1` (stereo not given) [KETOPROFEN] as the molecule, how does the Inhibition (Klebsiella pneumoniae) read?
Its Inhibition is 8.94%.

And the Inhibition (Candida albicans)?
Its Inhibition is 5.45%.

And the Inhibition (Cryptococcus neoformans)?
The Inhibition was -5.87%.

How did the Inhibition (Klebsiella pneumoniae) turn out when `CN(Cc1cnc2nc(N)nc(N)c2n1)c1ccc(C(=O)N[C@@H](CCC(=O)O)C(=O)O)cc1.O` was run?
The Inhibition was 9.2%.

And the Inhibition (Candida albicans)?
The Inhibition was 12.2%.

What about the Inhibition (Cryptococcus neoformans) of the same molecule?
The Inhibition was -1.89%.

Which Inhibition (Klebsiella pneumoniae) does the source give for `Cc1ccsc1C(=CCCN1CCC[C@@H](C(=O)O)C1)c1sccc1C.Cl` [TIAGABINE HYDROCHLORIDE] here?
The Inhibition was 9.25%.

And the Inhibition (Candida albicans)?
The Inhibition was 1.98%.

What about the Inhibition (Cryptococcus neoformans) of the same molecule?
Its Inhibition is -3.18%.

How did the Inhibition (Klebsiella pneumoniae) turn out when `CCCc1nc(C)c2c(O)nc(-c3cc(S(=O)(=O)N4CCN(CC)CC4)ccc3OCC)nn12.O=C(O)CC(O)(CC(=O)O)C(=O)O` was run?
The Inhibition was 10.86%.

And the Inhibition (Candida albicans)?
The Inhibition was 4.67%.

What about the Inhibition (Cryptococcus neoformans) of the same molecule?
The Inhibition was -15.39%.

Which Inhibition (Klebsiella pneumoniae) does the source give for `Cl.O.c1cnc(N2CCN(Cc3ccc4c(c3)OCO4)CC2)nc1` here?
Its Inhibition is 3.33%.

What about the Inhibition (Candida albicans) of the same molecule?
The Inhibition was 3.11%.

What about the Inhibition (Cryptococcus neoformans) of the same molecule?
The Inhibition was -7.46%.

For `O=C(CCNNC(=O)c1ccncc1)NCc1ccccc1` [NIALAMIDE], which Inhibition (Klebsiella pneumoniae) is on record?
Its Inhibition is 13.86%.

And the Inhibition (Candida albicans)?
Its Inhibition is 4.06%.

What about the Inhibition (Cryptococcus neoformans) of the same molecule?
The Inhibition was -3.3%.

With `CN(C)[C@@H]1C(=O)C(C(=O)NCN2CCCC2)=C(O)[C@@]2(O)C(O)=C3C(=O)c4c(O)cccc4[C@@](C)(O)C3CC12` (stereo not given in full) as the molecule, how does the Inhibition (Klebsiella pneumoniae) read?
Its Inhibition is 7.32%.

And the Inhibition (Candida albicans)?
Its Inhibition is 0.75%.

What about the Inhibition (Cryptococcus neoformans) of the same molecule?
Its Inhibition is -8.19%.

With `Cc1cccc(Nc2ccccc2C(=O)O)c1C` [MEFENAMIC ACID] as the molecule, how does the Inhibition (Klebsiella pneumoniae) read?
Its Inhibition is 12.13%.

What about the Inhibition (Candida albicans) of the same molecule?
Its Inhibition is 7.85%.

What about the Inhibition (Cryptococcus neoformans) of the same molecule?
Its Inhibition is 2.83%.

Which Inhibition (Klebsiella pneumoniae) does the source give for `OCCN1CCN(CCCN2c3ccccc3Sc3ccc(Cl)cc32)CC1` [PERPHENAZINE] here?
Its Inhibition is 14.78%.

And the Inhibition (Candida albicans)?
Its Inhibition is 3.82%.

And the Inhibition (Cryptococcus neoformans)?
Its Inhibition is 23.91%.

`CCOC(=O)[C@H](CCc1ccccc1)N[C@H]1CCc2ccccc2N(CC(=O)O)C1=O.Cl` [BENAZEPRIL HYDROCHLORIDE] was tested. Which Inhibition (Klebsiella pneumoniae) did it give?
The Inhibition was 6.08%.

What about the Inhibition (Candida albicans) of the same molecule?
Its Inhibition is 3.12%.

And the Inhibition (Cryptococcus neoformans)?
The Inhibition was 0.84%.

What does the source list for `COc1ccc(-c2oc3c(CC=C(C)C)c(O[C@@H]4O[C@H](CO)[C@@H](O)[C@H](O)[C@H]4O)cc(O)c3c(=O)c2O[C@@H]2O[C@@H](C)[C@H](O)[C@@H](O)[C@H]2O)cc1` [ICARIIN]?
Inhibition (Klebsiella pneumoniae): 1.41%; Inhibition (Candida albicans): 4.36%; Inhibition (Cryptococcus neoformans): 0.11%

`Cl.O.O=C(c1ccc(F)cc1)C1CCN(CCn2c(=S)[nH]c3ccccc3c2=O)CC1` was tested. Which Inhibition (Klebsiella pneumoniae) did it give?
Its Inhibition is 11.14%.

And the Inhibition (Candida albicans)?
The Inhibition was 3.36%.

What about the Inhibition (Cryptococcus neoformans) of the same molecule?
The Inhibition was 0.24%.

What does the source list for `CC(C)[C@H]1CC[C@H](C(=O)N[C@H](Cc2ccccc2)C(=O)O)CC1` [NATEGLINIDE]?
Inhibition (Klebsiella pneumoniae): 12.08%; Inhibition (Candida albicans): 4.05%; Inhibition (Cryptococcus neoformans): -0.58%

With `CCC(C)(C)C(=O)O[C@H]1C[C@@H](C)C=C2C=C[C@H](C)[C@H](CC[C@@H]3C[C@@H](O)CC(=O)O3)[C@H]21` [SIMVASTATIN] as the molecule, how does the Inhibition (Klebsiella pneumoniae) read?
Its Inhibition is -2.13%.

What about the Inhibition (Candida albicans) of the same molecule?
Its Inhibition is 14.8%.

What about the Inhibition (Cryptococcus neoformans) of the same molecule?
The Inhibition was 3.41%.
